# Results: PubChem BioAssay (EPA / NIEHS)
# Active and inactive are the calls of the source. The calls were made as follows: active = hit-call score of the fitted dose curve at least 0.9, where 1 is the maximum; inactive = score below 0.9.
# Assay: ATG_E_Box_CIS: Attagene CIS-FACTORIAL HepG2 Assay for human Enhancer Box (E-box) (AID 2282936)
# Details: HepG2 E-box cis-reporter transcription, actives raise or lower the signal
# Procedure: ATG_CIS is a cell-based, multiplexed-readout assay that uses HepG2, a human liver cell line, with measurements taken at 24 hours after chemical dosing in a 24-well plate.ATG_E_Box_CIS is one of 52 assay component(s) measured or calculated from the ATG_CIS assay. It is designed to make measurements of mRNA induction, a form of inducible reporter, as detected with fluorescence intensity signals by Reverse transcription polymerase chain reaction (RT-PCR) and Capillary electrophoresis technology.Data from the assay component ATG_E_Box_CIS was analyzed into 1 assay endpoint. This assay endpoint, ATG_E_Box_CIS, was analyzed with bidirectional fitting relative to DMSO as the negative control and baseline of activity. Using a type of inducible reporter, measures of mRNA for gain or loss-of-signal activity can be used to understand the reporter gene at the transcription factor-level as they relate to the gene USF1. Furthermore, this assay endpoint can be referred to as a primary readout, because this assay has produced multiple assay endpoints where this one serves a reporter gene function. To generalize the intended target to other relatable targets, this assay endpoint is annotated to the dna binding intended target family, where the subfamily is basic helix-loop-helix protein.
# Human liver HepG2 cells are transiently transfected with multiple reporter transcription units (MRTUs) in 6-well plates using FuGene 6 reagent (Roche; 3 ml FuGene/1 mg DNA). The MRTU constructs are regulated by a cis-regulating element (promoter). […] A major difference between the CIS and TRANS system is that in CIS activities of endogenous TFs are measured, whereas the TRANS assay evaluates changes in activities of exogenous, chimeric NR-Gal4 proteins. […] At the end of 24 hour incubation, total RNA was isolated using TriZol reagent (Invitrogen). The isolated RNA is then reverse-transcribed using oligo(dT) primer and Mo-MLV reverse transcriptase (Invitrogen) with DNAse I (Ambion) treatment for 30 min. The one-tenth of the produced cDNA was amplified by PCR using Taq DNA polymerase (Invitrogen) and two reporter sequence-specific primers. The PCR products were fluorescently labeled by primer extension with 6-arboxyfluorescein (6-FAM) 5'-labeled reporter sequence-specific primer (2 min at 95 C, 20 s at 68 C and 10 min at 72 C) and these products were digested with 5U of HpaI (New England Biolabs) for 2h at 37 C. The fragments were purified using Qiaquick PCR columns (Qiagen), analyzed on an ABI 3130xL genetic analyzer (Applied Biosystems) with peak positions identified by using a set of X-rhodamine (ROX)-labeled MapMarker1000 molecular weight standards (BioVentures). The raw capillary electrophoresis data was processed using Attagraph software (Attagene).
SMILES,outcome,AC50
Nc1ccc(S(=O)(=O)O)c(N)c1,inactive,
CC(C)(Oc1ccc(CCNC(=O)c2ccc(Cl)cc2)cc1)C(=O)O,inactive,
COc1cc(C)cc(O)c1,inactive,
CC(C)(C)c1cc(CCC(=O)NN)cc(C(C)(C)C)c1O,inactive,
CC1CC(OC(=O)c2ccccc2O)CC(C)(C)C1 (stereo not given),inactive,
CC(=O)O[C@H](CC(=O)[O-])C[N+](C)(C)C,inactive,
NC(=O)Nc1ccc(Cl)cc1,inactive,
OC1OC[C@@H](O)[C@H](O)[C@H]1O (stereo not given in full),inactive,
CC[Si](OC(C)=O)(OC(C)=O)OC(C)=O,inactive,
C=CC(=O)OCCOCCOCC,inactive,
C=C(C)C1CCC(C)CC1O (stereo not given),inactive,
COc1cc2ncnc(Nc3cccc(Cl)c3)c2cc1OC,inactive,
C=CC(=O)NCOCC(C)C,inactive,
CCCc1c(OCCCOc2ccc(OCC(=O)O)cc2)ccc(C(C)=O)c1O,inactive,
C=C(C)C(=O)O[C@H]1C[C@@H]2CC[C@@]1(C)C2(C)C,,147 µM (active)
CC1(CO)CN(c2ccccc2)NC1=O (stereo not given),inactive,
COc1ccc(O)cc1,inactive,
O=Cc1ccc(Cl)c([N+](=O)[O-])c1,,47.7 µM (active)
Nc1cc(N)cc(C(=O)O)c1,inactive,
COC(=O)Cc1cccc2ccccc12,inactive,

SMILES,outcome,AC50
CCCC(=O)OCCC(C)CCC=C(C)C (stereo not given),inactive,
CCCC1CCC(=O)O1 (stereo not given),inactive,
CC(CC(C)(C)C)CC(C)(C)CC(C)(C)C (stereo not given),inactive,
C=CC[N+](C)(C)CC=C,inactive,
CC(=O)/C=C/C1=C(C)CCCC1(C)C,inactive,
CCN(CC)c1ccc(C(=C2C=CC(=[N+](CC)CC)C=C2)c2ccc(S(=O)(=O)O)cc2S(=O)(=O)[O-])cc1,inactive,
C=CC(C)(CCC=C(C)C)OC=O (stereo not given),inactive,
CCCCC(CC)COC(=O)/C=C\C(=O)OCC(CC)CCCC (stereo not given),inactive,
CC(C)c1cccc(O)c1,inactive,
CN(C)CCOCCN(C)C,inactive,
Cc1cc(C2(c3cc(C)c(O)cc3C)OS(=O)(=O)c3ccccc32)c(C)cc1O,inactive,
CC(C)=CCCC(C)CC=O (stereo not given),inactive,
C#C[C@]1(O)CC[C@H]2[C@@H]3CCC4=Cc5oncc5C[C@]4(C)[C@H]3CC[C@@]21C,,53.8 µM (active)
O=C(O)c1cccc([N+](=O)[O-])c1,inactive,
CCC(C)CCCC(C)(C)O (stereo not given),inactive,
CC(C)(N)CO,inactive,
Cc1ccc2sc3cccc(C)c3c2c1,inactive,
O=C(OCc1ccccc1)C(=O)OCc1ccccc1,inactive,
CC1(C)C(=O)N(Br)C(=O)N1Cl,inactive,
CCCCCCCCCCC(CO)CCCCCCCC (stereo not given),inactive,
